We go through six sequences from paper PMC4081100, “A DNA-binding-site landscape and regulatory network analysis for NAC transcription factors in Arabidopsis thaliana”.

Holding throughout (test): universal protein binding microarray (PBM); transcription factors of Arabidopsis thaliana; high values mean tight binding
Holding throughout (conditions): protein: recombinant; tags: GST; chain copies: 2; dsDNA, one strand shown

One assay concerns the target T1, GST-ANAC092(1-176) (Arabidopsis thaliana, UniProt Q9FKA0 1-176).
T1 sequence: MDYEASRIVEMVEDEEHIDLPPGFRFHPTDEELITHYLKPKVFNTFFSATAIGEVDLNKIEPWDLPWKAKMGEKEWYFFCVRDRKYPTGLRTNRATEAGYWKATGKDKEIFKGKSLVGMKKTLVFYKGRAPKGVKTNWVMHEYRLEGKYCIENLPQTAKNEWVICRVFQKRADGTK
In short, it runs like this:
(§1)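 Binding is expressed as the normalised enrichment score (E-score). Proteins carrying a GST tag, whether NAC-domain, full-length or DNA-binding-domain forms, were induced in cells, and zinc acetate was added for zinc-finger proteins. After purification on glutathione–Sepharose 4B and quantification by A280 or anti-GST western blot, each was applied in duplicate at 200 to 500 nM final to custom all-10-mer Agilent 4 × 180K arrays made double-stranded by primer extension. Gapped and ungapped 8-mers were scored.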

Another assay concerns the target GST-NTL6(1-168) (Arabidopsis thaliana, UniProt Q9SCK6 1-168). In short, it runs like this: as §1
The target in the next assay is T2, GST-ANAC019 NAC domain (Arabidopsis thaliana, UniProt Q9C932 14-162).
T2 sequence: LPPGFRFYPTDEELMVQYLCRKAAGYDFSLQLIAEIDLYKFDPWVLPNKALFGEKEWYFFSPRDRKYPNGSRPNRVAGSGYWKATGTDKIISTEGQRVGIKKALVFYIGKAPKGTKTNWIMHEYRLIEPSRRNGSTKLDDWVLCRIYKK
A digest of the protocol:
as §1

The target in another assay is T3, GST-ANAC055(1-171) (Arabidopsis thaliana, UniProt Q9LDY8 1-171).
T3 sequence: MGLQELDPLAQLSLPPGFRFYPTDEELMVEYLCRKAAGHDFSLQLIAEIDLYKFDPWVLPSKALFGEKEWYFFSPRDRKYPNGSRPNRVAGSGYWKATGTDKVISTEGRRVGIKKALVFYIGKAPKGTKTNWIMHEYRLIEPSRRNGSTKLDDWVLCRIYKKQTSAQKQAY
A digest of the protocol: as §1

The next assay concerns the target T4, GST-ATAF1 NAC domain (Arabidopsis thaliana, UniProt Q39013 7-158).
T4 sequence: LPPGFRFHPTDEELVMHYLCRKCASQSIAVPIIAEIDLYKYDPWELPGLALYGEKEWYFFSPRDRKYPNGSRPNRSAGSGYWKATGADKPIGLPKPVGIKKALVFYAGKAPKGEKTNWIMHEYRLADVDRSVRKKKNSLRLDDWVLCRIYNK
In short, it runs like this: as §1

Assay [1] has as its target T5, GST-ANAC092(1-285) full length (Arabidopsis thaliana, UniProt Q9FKA0 1-285).
T5 sequence: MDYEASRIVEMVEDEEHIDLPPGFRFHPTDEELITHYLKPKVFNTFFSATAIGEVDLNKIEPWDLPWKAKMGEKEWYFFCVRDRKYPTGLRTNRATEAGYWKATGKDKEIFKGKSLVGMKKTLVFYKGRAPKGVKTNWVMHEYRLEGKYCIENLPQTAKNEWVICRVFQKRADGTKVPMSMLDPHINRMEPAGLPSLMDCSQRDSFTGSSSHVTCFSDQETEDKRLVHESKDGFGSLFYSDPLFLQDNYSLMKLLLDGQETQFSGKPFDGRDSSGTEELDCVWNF
In short, it runs like this: as §1

For the next assay, the target named is T6, GST-NAP(1-166) (Arabidopsis thaliana, UniProt O49255 1-166).
T6 sequence: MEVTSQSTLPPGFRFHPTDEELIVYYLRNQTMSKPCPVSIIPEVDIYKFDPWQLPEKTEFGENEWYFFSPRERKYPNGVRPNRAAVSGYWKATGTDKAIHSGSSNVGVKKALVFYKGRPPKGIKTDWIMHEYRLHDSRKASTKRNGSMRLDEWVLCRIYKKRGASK
A digest of the protocol:
as §1

The next assay addresses T7, GST-NST2(1-184) (Arabidopsis thaliana, UniProt Q9M274 1-184).
T7 sequence: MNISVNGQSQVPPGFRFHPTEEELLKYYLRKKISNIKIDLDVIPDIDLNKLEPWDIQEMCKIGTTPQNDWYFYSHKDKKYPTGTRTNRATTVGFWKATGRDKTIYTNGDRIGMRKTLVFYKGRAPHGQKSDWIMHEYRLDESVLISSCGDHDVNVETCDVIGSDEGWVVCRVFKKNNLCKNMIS
In short, it runs like this: as §1

In a further assay the target is T8, GST-SND1(1-203) (Arabidopsis thaliana, UniProt Q9LPI7 1-203).
T8 sequence: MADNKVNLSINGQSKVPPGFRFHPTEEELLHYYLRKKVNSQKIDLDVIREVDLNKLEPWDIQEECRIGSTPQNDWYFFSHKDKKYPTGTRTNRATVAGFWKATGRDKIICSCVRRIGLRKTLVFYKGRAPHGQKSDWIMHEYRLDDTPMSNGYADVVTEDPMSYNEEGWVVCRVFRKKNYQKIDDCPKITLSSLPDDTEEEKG
A digest of the protocol:
as §1

A further assay has as its target T9, GST-VND3 NAC domain (Arabidopsis thaliana, UniProt Q9FH59 12-162).
T9 sequence: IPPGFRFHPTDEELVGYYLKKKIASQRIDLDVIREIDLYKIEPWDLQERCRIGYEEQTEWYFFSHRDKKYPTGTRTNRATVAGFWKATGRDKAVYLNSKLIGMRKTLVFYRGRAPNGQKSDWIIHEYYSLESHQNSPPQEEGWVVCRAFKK
A digest of the protocol:
as §1

Another assay has as its target T10, GST-VND7 NAC domain (Arabidopsis thaliana, UniProt Q9C8W9 9-158).
T10 sequence: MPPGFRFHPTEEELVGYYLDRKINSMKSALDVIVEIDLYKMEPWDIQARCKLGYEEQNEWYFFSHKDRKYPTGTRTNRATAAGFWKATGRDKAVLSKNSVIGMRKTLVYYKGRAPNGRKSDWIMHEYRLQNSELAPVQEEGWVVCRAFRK
A digest of the protocol:
as §1

A further assay has as its target T11, GST-NTL8 NAC domain (Arabidopsis thaliana, UniProt Q9XIN7 14-156).
T11 sequence: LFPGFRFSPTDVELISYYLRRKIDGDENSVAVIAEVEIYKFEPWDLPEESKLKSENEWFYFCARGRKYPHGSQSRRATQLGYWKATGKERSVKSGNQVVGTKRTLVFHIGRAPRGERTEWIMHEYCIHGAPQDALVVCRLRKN
In short, it runs like this: as §1

GST-NTL6(1-168), sequence (Q9SCK6 1-168): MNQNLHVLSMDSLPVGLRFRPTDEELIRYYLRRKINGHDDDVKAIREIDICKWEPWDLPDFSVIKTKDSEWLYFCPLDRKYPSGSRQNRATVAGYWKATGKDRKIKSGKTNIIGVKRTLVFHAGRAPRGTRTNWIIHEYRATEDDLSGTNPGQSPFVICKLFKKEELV

As for GCGTGTAA, the binding signal with GST-ANAC092(1-176) was found to be 0.444 E-score; with GST-NTL6(1-168) it was 0.0655 E-score; in the assay with GST-ANAC019 NAC domain it was 0.297 E-score; in the assay with GST-ANAC055(1-171), 0.222 E-score; with GST-ATAF1 NAC domain, 0.201 E-score; in assay [1] it was 0.438 E-score. The binding signal stood at 0.155 E-score with GST-NAP(1-166); 0.275 E-score with GST-NST2(1-184); 0.347 E-score in the assay with GST-SND1(1-203); 0.246 E-score with GST-VND3 NAC domain; 0.2 E-score with GST-VND7 NAC domain.

For the sequence ATACGAAA, the binding signal in the assay with GST-ANAC092(1-176) is 0.393 E-score; with GST-NTL6(1-168), 0.184 E-score; with GST-ANAC019 NAC domain it was 0.166 E-score; in the assay with GST-ANAC055(1-171), 0.202 E-score; in the assay with GST-ATAF1 NAC domain it was 0.259 E-score; in assay [1], 0.421 E-score. In addition, the binding signal is 0.251 E-score in the assay with GST-NAP(1-166); 0.271 E-score with GST-NST2(1-184); 0.239 E-score with GST-SND1(1-203); 0.296 E-score with GST-VND3 NAC domain; 0.205 E-score with GST-VND7 NAC domain.

For AAGTAAGC, the binding signal in the assay with GST-ANAC092(1-176) came to 0.284 E-score; in the assay with GST-NTL6(1-168) it was 0.404 E-score; with GST-ANAC019 NAC domain, 0.104 E-score; with GST-ANAC055(1-171) it was 0.158 E-score; in the assay with GST-ATAF1 NAC domain it was 0.199 E-score; in assay [1], 0.358 E-score. For the same sequence, the binding signal is 0.0599 E-score with GST-NAP(1-166); 0.171 E-score with GST-NST2(1-184); 0.337 E-score in the assay with GST-NTL8 NAC domain; 0.361 E-score with GST-SND1(1-203); 0.21 E-score with GST-VND3 NAC domain; 0.272 E-score with GST-VND7 NAC domain.

ATACGTAA: the binding signal with GST-ANAC092(1-176) is 0.462 E-score; with GST-NTL6(1-168), 0.175 E-score; with GST-ANAC019 NAC domain it was 0.476 E-score; with GST-ANAC055(1-171), 0.451 E-score; in the assay with GST-ATAF1 NAC domain, 0.407 E-score; in assay [1] it was 0.45 E-score. The binding signal in the assay with GST-NAP(1-166) turned out to be 0.461 E-score; with GST-NST2(1-184), 0.331 E-score; in the assay with GST-SND1(1-203), 0.393 E-score; with GST-VND3 NAC domain it was 0.462 E-score; with GST-VND7 NAC domain, 0.458 E-score.

As for GCGTAATA, the binding signal turned out to be 0.318 E-score with GST-ANAC092(1-176); 0.0582 E-score in the assay with GST-NTL6(1-168); 0.0565 E-score with GST-ANAC019 NAC domain; 0.189 E-score in the assay with GST-ANAC055(1-171); 0.0519 E-score with GST-ATAF1 NAC domain; 0.324 E-score in [1]. Also, the binding signal was found to be 0.109 E-score with GST-NAP(1-166); 0.306 E-score with GST-NST2(1-184); 0.422 E-score in the assay with GST-SND1(1-203); 0.203 E-score with GST-VND3 NAC domain; 0.246 E-score with GST-VND7 NAC domain.

In the case of ACACGGAA, the binding signal was 0.464 E-score in the assay with GST-ANAC092(1-176); 0.0747 E-score with GST-NTL6(1-168); 0.486 E-score in the assay with GST-ANAC019 NAC domain; 0.481 E-score with GST-ANAC055(1-171); 0.376 E-score with GST-ATAF1 NAC domain; 0.458 E-score in [1]. Further, the binding signal in the assay with GST-NAP(1-166) was 0.45 E-score; in the assay with GST-NST2(1-184), 0.328 E-score; with GST-SND1(1-203) it was 0.057 E-score; with GST-VND3 NAC domain, 0.467 E-score; with GST-VND7 NAC domain, 0.479 E-score.
